Tests used:
Experiment in all cases: DAPPL (digital affinity profiling via proximity ligation, sequencing); 10 mM Tris-HCl pH 7.5, 50 mM NaCl, 1 mM DTT, 4% glycerol, room temperature, 30 min; GST-TFs on glutathione beads, 16-mer random dsDNA library, 0.1% formaldehyde crosslink after washing; high values mean tight binding
FLI1 = target: T1, FLI1 (Homo sapiens, UniProt Q01543 1-452); settings: protein: recombinant; tags: N-terminal GST; dsDNA, one strand shown
T1 sequence: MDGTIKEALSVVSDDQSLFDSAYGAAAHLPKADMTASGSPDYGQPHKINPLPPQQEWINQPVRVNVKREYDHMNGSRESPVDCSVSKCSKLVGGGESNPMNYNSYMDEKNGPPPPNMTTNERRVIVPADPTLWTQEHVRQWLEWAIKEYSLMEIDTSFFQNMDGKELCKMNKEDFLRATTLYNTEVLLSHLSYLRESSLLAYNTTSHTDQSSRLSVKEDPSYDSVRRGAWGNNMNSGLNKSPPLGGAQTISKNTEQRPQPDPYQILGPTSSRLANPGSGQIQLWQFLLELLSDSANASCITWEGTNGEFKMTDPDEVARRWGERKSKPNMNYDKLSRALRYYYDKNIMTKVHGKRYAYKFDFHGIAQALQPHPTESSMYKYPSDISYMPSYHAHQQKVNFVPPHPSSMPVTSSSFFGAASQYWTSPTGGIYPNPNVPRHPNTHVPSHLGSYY
Outline: (§1)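 Each value of binding signal is a hexamer's read frequency for a factor divided by the same hexamer's frequency in the tag-only sample. Barcoded, bead-captured GST fusions of human transcription factors made in yeast were pooled with that sample and incubated with 200 nmole of a random double-stranded 16-mer DNA library in Tris/NaCl/DTT/glycerol buffer at room temperature for 30 min. Washing, 0.1% formaldehyde crosslinking, proximity ligation, PCR and Illumina NextSeq500 sequencing followed.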

ELK1 = target: T2, ELK1 (Homo sapiens, UniProt P19419 1-428); settings: protein: recombinant; tags: N-terminal GST; dsDNA, one strand shown
T2 sequence: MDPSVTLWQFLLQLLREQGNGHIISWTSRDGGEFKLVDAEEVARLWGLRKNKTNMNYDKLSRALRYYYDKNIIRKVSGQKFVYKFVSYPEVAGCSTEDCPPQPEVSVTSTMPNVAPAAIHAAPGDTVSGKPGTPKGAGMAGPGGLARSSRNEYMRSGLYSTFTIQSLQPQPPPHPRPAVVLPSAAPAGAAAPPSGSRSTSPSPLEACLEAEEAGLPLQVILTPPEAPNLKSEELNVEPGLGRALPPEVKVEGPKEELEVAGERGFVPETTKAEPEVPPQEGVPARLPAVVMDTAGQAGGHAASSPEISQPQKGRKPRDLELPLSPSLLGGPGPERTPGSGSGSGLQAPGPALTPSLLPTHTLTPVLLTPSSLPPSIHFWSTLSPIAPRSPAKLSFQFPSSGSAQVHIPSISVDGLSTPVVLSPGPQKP
Outline: as §1

GABPA = target: T3, GABPA (Homo sapiens, UniProt Q06546 1-454); settings: protein: recombinant; tags: N-terminal GST; dsDNA, one strand shown
T3 sequence: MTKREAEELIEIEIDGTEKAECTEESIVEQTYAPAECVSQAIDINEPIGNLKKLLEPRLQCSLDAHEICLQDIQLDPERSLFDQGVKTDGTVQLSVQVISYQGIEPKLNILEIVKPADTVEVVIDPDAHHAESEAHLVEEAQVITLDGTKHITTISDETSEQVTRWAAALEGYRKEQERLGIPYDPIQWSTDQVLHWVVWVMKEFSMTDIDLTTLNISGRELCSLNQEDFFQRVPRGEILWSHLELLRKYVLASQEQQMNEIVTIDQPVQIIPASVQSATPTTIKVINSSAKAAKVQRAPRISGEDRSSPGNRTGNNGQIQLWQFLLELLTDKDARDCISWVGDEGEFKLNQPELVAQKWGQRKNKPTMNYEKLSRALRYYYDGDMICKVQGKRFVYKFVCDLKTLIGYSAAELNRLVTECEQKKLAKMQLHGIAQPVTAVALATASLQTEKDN
Outline: as §1

ERG = target: T4, ERG (Homo sapiens, UniProt P11308 1-479); settings: protein: recombinant; tags: N-terminal GST; dsDNA, one strand shown
T4 sequence: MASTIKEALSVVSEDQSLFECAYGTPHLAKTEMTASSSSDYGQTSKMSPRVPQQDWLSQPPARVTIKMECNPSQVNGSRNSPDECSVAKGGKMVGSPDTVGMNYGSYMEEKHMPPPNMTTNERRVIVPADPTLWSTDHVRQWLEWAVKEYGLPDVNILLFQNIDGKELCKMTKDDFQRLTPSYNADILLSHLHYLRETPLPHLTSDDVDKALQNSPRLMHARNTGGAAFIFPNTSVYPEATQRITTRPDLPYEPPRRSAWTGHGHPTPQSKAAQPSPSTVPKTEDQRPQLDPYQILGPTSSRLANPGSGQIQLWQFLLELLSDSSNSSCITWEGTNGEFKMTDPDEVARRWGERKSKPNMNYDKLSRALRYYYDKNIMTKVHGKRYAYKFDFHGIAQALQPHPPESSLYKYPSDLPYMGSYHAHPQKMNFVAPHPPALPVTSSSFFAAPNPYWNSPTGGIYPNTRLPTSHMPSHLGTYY
Outline: as §1

ELF1 = ELF1 (Homo sapiens, UniProt P32519 1-619); settings: protein: recombinant; tags: N-terminal GST; dsDNA, one strand shown
Outline: as §1

EHF = target: T5, EHF (Homo sapiens, UniProt Q9NZC4 1-300); settings: protein: recombinant; tags: N-terminal GST; dsDNA, one strand shown
T5 sequence: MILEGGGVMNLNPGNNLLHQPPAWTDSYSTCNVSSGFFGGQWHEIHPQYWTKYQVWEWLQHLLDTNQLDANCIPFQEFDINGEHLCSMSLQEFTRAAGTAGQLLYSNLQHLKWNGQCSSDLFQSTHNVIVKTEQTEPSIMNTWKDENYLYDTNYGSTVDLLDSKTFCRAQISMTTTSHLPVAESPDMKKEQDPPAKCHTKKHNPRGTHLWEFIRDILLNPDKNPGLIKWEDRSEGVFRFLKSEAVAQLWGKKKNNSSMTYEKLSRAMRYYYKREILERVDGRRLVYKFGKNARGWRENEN
Outline: as §1

SPI1 = SPI1 (Homo sapiens, UniProt P17947 1-270); settings: protein: recombinant; tags: N-terminal GST; dsDNA, one strand shown
Outline: as §1

SPIB = SPIB (Homo sapiens, UniProt Q01892 1-262); settings: protein: recombinant; tags: N-terminal GST; dsDNA, one strand shown
Outline: as §1

ELK3 = target: T6, ELK3 (Homo sapiens, UniProt P41970 1-407); settings: protein: recombinant; tags: N-terminal GST; dsDNA, one strand shown
T6 sequence: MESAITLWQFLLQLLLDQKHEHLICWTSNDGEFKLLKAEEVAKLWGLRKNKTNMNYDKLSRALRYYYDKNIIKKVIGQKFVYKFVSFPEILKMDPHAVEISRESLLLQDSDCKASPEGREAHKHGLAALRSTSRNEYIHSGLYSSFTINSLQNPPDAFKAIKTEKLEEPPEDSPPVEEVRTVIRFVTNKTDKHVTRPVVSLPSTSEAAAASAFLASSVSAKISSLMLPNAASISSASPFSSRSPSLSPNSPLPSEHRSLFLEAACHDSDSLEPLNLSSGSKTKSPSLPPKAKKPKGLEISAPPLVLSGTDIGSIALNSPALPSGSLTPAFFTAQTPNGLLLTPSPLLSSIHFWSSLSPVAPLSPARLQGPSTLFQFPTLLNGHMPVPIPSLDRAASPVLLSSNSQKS
Outline: as §1

FEV = target: T7, FEV (Homo sapiens, UniProt Q99581 1-238); settings: protein: recombinant; tags: N-terminal GST; dsDNA, one strand shown
T7 sequence: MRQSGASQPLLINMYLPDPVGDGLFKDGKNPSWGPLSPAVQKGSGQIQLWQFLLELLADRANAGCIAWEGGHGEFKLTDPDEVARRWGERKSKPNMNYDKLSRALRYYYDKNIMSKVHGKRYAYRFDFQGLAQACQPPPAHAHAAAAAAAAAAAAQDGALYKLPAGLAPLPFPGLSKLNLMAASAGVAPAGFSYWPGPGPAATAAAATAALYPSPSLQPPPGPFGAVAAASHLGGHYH
Outline: as §1

ETV5 = ETV5 (Homo sapiens, UniProt P41161 1-510); settings: protein: recombinant; tags: N-terminal GST; dsDNA, one strand shown
Outline: as §1

HSF1 = HSF1 (Homo sapiens, UniProt Q00613 1-529); settings: protein: recombinant; tags: N-terminal GST; chain copies: 3; dsDNA, one strand shown
Outline: as §1

SPIC = target: T8, SPIC (Homo sapiens, UniProt Q8N5J4 1-248); settings: protein: recombinant; tags: N-terminal GST; dsDNA, one strand shown
T8 sequence: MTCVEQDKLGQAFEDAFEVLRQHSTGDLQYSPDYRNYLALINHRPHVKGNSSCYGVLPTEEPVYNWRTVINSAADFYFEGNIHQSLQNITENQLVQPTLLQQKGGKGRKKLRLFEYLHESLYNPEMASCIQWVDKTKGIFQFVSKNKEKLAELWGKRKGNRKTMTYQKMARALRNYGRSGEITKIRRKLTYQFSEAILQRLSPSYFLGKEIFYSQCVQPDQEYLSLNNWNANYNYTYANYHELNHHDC
Outline: as §1

ELF4 = ELF4 (Homo sapiens, UniProt Q99607 1-663); settings: protein: recombinant; tags: N-terminal GST; dsDNA, one strand shown
Outline: as §1

ELK4 = target: T9, ELK4 (Homo sapiens, UniProt P28324-2 1-405); settings: protein: recombinant; tags: N-terminal GST; dsDNA, one strand shown
T9 sequence: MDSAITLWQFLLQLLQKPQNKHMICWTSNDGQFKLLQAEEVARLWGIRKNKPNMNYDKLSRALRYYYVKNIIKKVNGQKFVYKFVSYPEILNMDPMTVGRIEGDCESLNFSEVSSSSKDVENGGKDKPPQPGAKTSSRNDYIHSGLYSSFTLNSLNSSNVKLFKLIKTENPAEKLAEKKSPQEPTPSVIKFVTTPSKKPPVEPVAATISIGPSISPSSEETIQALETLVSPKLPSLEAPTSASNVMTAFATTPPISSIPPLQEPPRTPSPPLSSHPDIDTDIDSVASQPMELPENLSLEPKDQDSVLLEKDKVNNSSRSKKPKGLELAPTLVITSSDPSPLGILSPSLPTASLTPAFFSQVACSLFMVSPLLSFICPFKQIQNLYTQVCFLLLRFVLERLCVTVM
Outline: as §1

ETV2 = target: T10, ETV2 (Homo sapiens, UniProt O00321 1-342); settings: protein: recombinant; tags: N-terminal GST; dsDNA, one strand shown
T10 sequence: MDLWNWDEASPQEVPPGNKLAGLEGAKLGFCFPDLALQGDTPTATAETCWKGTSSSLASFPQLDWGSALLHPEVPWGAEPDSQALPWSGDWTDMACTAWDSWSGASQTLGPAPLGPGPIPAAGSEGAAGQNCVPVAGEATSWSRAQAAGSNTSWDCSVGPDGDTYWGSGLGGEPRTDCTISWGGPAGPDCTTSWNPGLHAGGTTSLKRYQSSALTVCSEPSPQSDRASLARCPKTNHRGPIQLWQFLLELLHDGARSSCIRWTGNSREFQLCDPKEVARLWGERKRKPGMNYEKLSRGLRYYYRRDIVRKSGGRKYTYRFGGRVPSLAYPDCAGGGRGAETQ
Outline: as §1

ELF3 = target: T11, ELF3 (Homo sapiens, UniProt P78545 1-371); settings: protein: recombinant; tags: N-terminal GST; dsDNA, one strand shown
T11 sequence: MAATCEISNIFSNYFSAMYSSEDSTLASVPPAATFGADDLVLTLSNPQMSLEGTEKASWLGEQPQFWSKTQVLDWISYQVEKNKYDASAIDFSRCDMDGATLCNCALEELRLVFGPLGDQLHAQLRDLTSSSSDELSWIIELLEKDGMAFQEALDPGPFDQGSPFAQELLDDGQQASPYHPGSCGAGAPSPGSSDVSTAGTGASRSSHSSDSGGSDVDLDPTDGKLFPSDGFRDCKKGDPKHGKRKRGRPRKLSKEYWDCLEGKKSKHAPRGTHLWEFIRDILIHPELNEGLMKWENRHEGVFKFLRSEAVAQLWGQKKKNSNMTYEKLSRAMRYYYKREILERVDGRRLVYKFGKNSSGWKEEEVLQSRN
Outline: as §1

CRX = CRX (Homo sapiens, UniProt O43186 1-299); settings: protein: recombinant; tags: N-terminal GST; dsDNA, one strand shown
Outline: as §1

ETV1 = ETV1 (Homo sapiens, UniProt P50549 1-477); settings: protein: recombinant; tags: N-terminal GST; dsDNA, one strand shown
Outline: as §1

Chain of CRX (O43186 whole entry): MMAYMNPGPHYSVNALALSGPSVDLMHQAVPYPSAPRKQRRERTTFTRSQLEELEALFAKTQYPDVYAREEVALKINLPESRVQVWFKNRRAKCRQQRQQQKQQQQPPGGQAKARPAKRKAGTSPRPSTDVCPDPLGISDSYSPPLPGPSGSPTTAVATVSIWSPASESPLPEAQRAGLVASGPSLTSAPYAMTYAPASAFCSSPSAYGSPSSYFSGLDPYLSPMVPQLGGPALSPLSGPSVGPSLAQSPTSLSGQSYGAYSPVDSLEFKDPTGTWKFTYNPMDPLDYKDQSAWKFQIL
Chain of ELF4 (Q99607 whole entry): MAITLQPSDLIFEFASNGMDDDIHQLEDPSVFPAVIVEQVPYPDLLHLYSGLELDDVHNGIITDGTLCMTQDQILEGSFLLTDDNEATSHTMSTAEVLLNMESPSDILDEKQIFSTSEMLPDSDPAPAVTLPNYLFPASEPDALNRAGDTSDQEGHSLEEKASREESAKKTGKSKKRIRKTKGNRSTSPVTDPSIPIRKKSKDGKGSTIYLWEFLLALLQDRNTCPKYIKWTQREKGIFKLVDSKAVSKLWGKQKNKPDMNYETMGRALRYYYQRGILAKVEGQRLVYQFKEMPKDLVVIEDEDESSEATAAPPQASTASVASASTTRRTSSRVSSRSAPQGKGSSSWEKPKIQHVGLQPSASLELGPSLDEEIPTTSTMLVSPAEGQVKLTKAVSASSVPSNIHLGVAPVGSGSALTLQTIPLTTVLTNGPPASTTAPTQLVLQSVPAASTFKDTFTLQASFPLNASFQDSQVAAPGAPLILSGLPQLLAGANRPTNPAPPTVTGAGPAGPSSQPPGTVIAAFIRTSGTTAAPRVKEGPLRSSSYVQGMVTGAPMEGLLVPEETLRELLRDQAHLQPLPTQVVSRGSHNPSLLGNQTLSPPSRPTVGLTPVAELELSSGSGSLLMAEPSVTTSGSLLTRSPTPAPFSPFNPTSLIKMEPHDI
Chain of HSF1 (Q00613 whole entry): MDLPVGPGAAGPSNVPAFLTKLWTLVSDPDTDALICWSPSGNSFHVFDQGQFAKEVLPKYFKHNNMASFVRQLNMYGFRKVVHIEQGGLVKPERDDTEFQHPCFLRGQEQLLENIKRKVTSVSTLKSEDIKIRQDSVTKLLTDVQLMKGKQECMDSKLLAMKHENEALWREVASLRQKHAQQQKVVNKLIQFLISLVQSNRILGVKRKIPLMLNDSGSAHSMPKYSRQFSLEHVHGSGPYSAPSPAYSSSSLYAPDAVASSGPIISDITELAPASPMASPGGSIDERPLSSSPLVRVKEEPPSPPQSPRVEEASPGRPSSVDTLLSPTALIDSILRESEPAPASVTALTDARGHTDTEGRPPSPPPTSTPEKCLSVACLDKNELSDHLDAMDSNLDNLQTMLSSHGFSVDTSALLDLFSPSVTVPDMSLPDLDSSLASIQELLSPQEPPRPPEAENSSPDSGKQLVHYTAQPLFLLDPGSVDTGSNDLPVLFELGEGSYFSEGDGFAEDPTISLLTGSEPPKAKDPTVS
Chain of ETV5 (P41161 whole entry): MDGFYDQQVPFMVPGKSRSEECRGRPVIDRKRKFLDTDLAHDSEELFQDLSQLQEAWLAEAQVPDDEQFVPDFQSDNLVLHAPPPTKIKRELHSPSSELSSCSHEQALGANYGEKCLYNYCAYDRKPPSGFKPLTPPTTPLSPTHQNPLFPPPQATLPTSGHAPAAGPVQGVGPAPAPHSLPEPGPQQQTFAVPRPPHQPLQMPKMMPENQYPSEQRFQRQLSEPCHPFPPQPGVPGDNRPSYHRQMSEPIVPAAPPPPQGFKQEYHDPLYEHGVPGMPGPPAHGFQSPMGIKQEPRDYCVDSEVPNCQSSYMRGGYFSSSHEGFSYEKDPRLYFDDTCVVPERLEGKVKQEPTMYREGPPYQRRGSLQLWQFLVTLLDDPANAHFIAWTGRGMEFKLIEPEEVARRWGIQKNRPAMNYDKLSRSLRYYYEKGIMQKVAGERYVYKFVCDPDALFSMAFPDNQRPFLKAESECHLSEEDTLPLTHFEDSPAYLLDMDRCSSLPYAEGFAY
Chain of ETV1 (P50549 whole entry): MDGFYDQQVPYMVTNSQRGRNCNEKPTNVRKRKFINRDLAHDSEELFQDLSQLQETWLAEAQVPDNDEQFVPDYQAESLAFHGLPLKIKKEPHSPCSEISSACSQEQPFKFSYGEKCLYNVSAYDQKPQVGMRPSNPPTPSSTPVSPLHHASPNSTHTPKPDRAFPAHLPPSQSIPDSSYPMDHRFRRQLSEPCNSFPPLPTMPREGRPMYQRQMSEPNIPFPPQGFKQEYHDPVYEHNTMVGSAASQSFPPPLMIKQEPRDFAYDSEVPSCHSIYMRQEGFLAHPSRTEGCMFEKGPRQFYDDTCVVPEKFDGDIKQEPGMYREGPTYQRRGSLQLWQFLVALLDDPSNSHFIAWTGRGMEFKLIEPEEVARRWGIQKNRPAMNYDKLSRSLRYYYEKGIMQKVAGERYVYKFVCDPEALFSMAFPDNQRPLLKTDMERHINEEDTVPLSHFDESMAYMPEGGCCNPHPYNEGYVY
Chain of SPIB (Q01892 whole entry): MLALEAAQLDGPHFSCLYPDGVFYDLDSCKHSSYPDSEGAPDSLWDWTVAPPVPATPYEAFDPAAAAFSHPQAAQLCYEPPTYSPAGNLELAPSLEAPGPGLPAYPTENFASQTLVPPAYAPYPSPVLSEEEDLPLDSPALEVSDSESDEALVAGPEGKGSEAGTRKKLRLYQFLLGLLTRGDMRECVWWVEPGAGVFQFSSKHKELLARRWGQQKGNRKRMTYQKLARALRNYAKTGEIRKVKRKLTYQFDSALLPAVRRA
Chain of ELF1 (P32519 whole entry): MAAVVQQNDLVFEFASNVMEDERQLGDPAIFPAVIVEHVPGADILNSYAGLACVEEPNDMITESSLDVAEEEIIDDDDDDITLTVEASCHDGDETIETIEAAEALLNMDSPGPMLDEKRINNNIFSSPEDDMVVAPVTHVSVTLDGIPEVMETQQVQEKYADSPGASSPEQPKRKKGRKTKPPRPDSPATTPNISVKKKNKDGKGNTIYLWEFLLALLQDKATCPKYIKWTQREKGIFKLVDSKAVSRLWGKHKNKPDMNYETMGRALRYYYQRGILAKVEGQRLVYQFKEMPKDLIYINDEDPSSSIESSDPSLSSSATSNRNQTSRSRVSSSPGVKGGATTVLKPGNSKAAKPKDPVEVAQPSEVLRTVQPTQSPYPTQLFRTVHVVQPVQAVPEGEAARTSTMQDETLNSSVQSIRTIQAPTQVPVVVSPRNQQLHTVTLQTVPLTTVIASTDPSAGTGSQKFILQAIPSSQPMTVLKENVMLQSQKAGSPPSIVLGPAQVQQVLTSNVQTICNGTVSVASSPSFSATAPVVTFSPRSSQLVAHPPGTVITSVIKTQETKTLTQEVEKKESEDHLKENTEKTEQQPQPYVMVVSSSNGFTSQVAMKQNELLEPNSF

Question: Which results are given for AGCTAT?
Answer: binding signal (FLI1): 1.21 fold enrichment (6-mer frequency, TF over GST control); binding signal (ELK1): 1.14 fold enrichment (6-mer frequency, TF over GST control); binding signal (GABPA): 1.23 fold enrichment (6-mer frequency, TF over GST control); binding signal (ERG): 1.17 fold enrichment (6-mer frequency, TF over GST control); binding signal (ELF1): 1.16 fold enrichment (6-mer frequency, TF over GST control); binding signal (EHF): 1.23 fold enrichment (6-mer frequency, TF over GST control); binding signal (SPI1): 1.15 fold enrichment (6-mer frequency, TF over GST control); binding signal (SPIB): 1.26 fold enrichment (6-mer frequency, TF over GST control); binding signal (ELK3): 1.24 fold enrichment (6-mer frequency, TF over GST control); binding signal (FEV): 1.16 fold enrichment (6-mer frequency, TF over GST control); binding signal (ETV5): 1.16 fold enrichment (6-mer frequency, TF over GST control); binding signal (HSF1): 1.12 fold enrichment (6-mer frequency, TF over GST control); binding signal (SPIC): 1.15 fold enrichment (6-mer frequency, TF over GST control); binding signal (ELF4): 1.15 fold enrichment (6-mer frequency, TF over GST control); binding signal (ELK4): 1.27 fold enrichment (6-mer frequency, TF over GST control); binding signal (ETV2): 1.2 fold enrichment (6-mer frequency, TF over GST control); binding signal (ELF3): 1.2 fold enrichment (6-mer frequency, TF over GST control); binding signal (CRX): 1.27 fold enrichment (6-mer frequency, TF over GST control); binding signal (ETV1): 1.2 fold enrichment (6-mer frequency, TF over GST control)
